This is part of a sample that, as a whole, favours compounds with a hit. Of some 83,000 tested, about 20% had one in any assay.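 The test compound was applied at a single concentration to cells in 96-well plates for 48 hours, and percent growth was recorded.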 Values without a mark were called inactive. The source made the active and inactive calls. The calls were made as follows: active = growth percent below 10; inactive = the rest.

This assay concerns BT-549 breast. The experiment in a line: NCI-60 one-dose screen, 48 h (100 = growth as untreated, 0 = no growth, -100 = all killed). The following applies: 10 µM unless noted.
As for `CCN1C(=O)N(CC)C2SC(N/N=C/c3cccs3)=NC21` (stereo not drawn), the growth is -40% (active).
Consider `O=C1NC(=O)/C(=C/c2ccc(OCc3cc4ccccc4nc3Cl)cc2)S1`, for which the growth was 123%.
The result for `O=C(NNc1nc2cc(F)c(F)cc2n2cccc12)c1ccncn1` reads 28.7%; that for `C#C[C@]1(O)CC[C@H]2[C@@H]3CC=C4c5sc(Nc6nc(C)cc(OC)n6)nc5CC[C@]4(C)[C@H]3CC[C@@]21C`, 48%; that for `CCNC(=O)Oc1ccc(/C(=C(/C)c2ccc(Cl)cc2)c2ccc(OCCN3CCCC3)cc2)cc1`, 90.4%.
In the case of `O=C(NNc1nc2cc(F)c(F)cc2n2cccc12)c1cccnn1`, the growth was 32.3%.
As for `O=C(O)CNS(=O)(=O)c1ccc(Oc2ccc(S(=O)(=O)NCC(=O)O)cc2)cc1`, the figure is 115%.
As for `Cc1cc(NS(=O)(=O)c2ccc(-c3cnc(C4CC4)o3)cc2)ccc1I`, the figure is 36%; as for `COc1ccc(C(=O)c2c(N)c(C#N)cn2-c2cccc(OC)c2)cc1`, 41.9%.
As for `COc1ccc(CCN2C(=O)CSC2=S)cc1OC`, the figure is 110%; as for `Cc1ccc(/C=C/CC(=O)Nc2ccc(C(=O)Nc3ccc(F)cc3N)cc2)cn1`, 73%; as for `O=C(NNc1nc2cc(F)cc(F)c2n2cccc12)c1ccncn1`, 12.2%.
In the case of `C[C@H]1[C@H](C)CC[C@]2(COC(=O)c3cccnc3)CC[C@]3(C)C(=CC[C@@H]4[C@@]5(C)CCCNC(C)(C)[C@@H]5CC[C@]43C)[C@H]12`, the growth is 76.5%.
As for `Fc1ccccc1/C=C(/C1=NCCN1)n1cnc2ccccc21`, the figure is 102%; as for `COc1ccc(CN2C(=O)/C(=C/c3nc(CO)cs3)SC2=S)cc1`, 99.9%; as for `O=C(Nc1cc(F)cc2cccnc12)c1cnc(N2CCOCC2)cn1`, 72.4%.
As for `CC1OC(O[C@@H]2[C@H](O)C(CO)OC(O[C@H]3COC(O[C@H]4CC[C@]5(C)[C@H]6CC[C@]78OC[C@@]9(CCC(C)(C)C[C@H]97)[C@H](O)C[C@@]8(C)[C@]6(C)CC[C@H]5C4(C)C)[C@@H](OC4OC(CO)[C@@H](O)[C@@H](O)[C@@H]4O)[C@@H]3O)[C@H]2OC2OC[C@@H](O)[C@@H](O)[C@@H]2O)[C@@H](O)[C@@H](O)[C@H]1O` (stereo partly drawn), the figure is -69.2% (active); as for `C#C[C@]1(O)CC[C@H]2[C@@H]3CC=C4c5sc(Nc6cccc(Cl)n6)nc5CC[C@]4(C)[C@H]3CC[C@@]21C`, 24.1%.
The result for `Cc1ccc(/C=C/CC(=O)Nc2ccc(C(=O)Nc3ccc(F)cc3N)nc2)cn1` reads 48.5%; that for `O=C1[C@@H]2Cc3c([nH]c4ccccc34)[C@H](c3c(Cl)cccc3Cl)N2C(=O)CN1C1CCN(Cc2ccccc2)CC1`, 29.4%; that for `C#CCOc1ccc(C(Nc2ccc(OC)cc2)c2nnnn2C2CCCCC2)cc1` (stereo not drawn), 99.6%.
With `COc1cc(C(=O)c2cc(C(C)=O)c3c4ccccc4ccn23)cc(OC)c1OC`, the growth is 59%.
As for `Cc1[nH]nc2ccc(-c3nc4cnc(N5CCN(C)CC5)cn4c3Nc3ccc(F)cc3Br)cc12`, the figure is 91.1%; as for `O=C(Nc1cccc(Cl)c1)Nc1nc2ccc(-c3cccc4ccccc34)cc2s1`, 102%; as for `Cc1cc(C(=O)Nc2ccc(SC#N)cc2)c(C)o1`, 75.4%.
The result for `O=C(NNc1nc2cc(F)c(F)cc2n2cccc12)c1ncccn1` reads 36.8%; that for `CN1CCN(c2ccc(NC(=O)Nc3ccc4c(ccn4-c4cccc(C(N)=O)n4)c3)cc2C(F)(F)F)CC1`, 89.9%.
On to `O=C(Nc1ccc(Cl)cc1)Nc1nc2ccc([N+](=O)[O-])cc2s1`, for which the growth is -38% (active).
Take `NC(=O)c1c(NC(=O)c2cccc(OC(F)(F)F)c2)sc2c1CCC(=O)C2`: the growth is 28.4%.
As for `O=C(/C=C1\C=CN(CCCCO)c2ccccc21)n1ccc2ccccc21`, the figure is 112%.
On to `O=C1c2c(c3c4cccnc4[nH]c3c3ccc4ccccc4c23)C(=O)N1CCN1CCNCC1`, for which the growth was 102%.
Regarding `O=C(Nc1ccccc1)Nc1nc2ccc([N+](=O)[O-])cc2s1`, the growth was -11.8% (active).
The result for `Cc1cc(Cl)cc(NS(=O)(=O)c2ccc(-c3cnc(C4CC4)o3)cc2)c1` reads 48%.
As for `CCOC(=O)C1=C(C)Nc2nc3ccccc3n2C1c1cccc(Br)c1` (stereo not drawn), the figure is 76.9%; as for `CCOC(=O)c1nn(-c2ccc(C)cc2)c(=O)c2c(N)c(C#N)c(-c3ccc(OC)cc3)cc12`, 130%.
As for `Cc1ccc(NC(=O)c2cccc(CN3CCN(C)CC3)c2)cc1Oc1ccc(-c2[nH]nc3ncnc(N)c23)cc1`, the figure is 95.8%; as for `O=C1c2c(c3c4cc(Br)ccc4[nH]c3c3ccc4ccccc4c23)C(=O)N1CCN1CCCCC1`, 91%.
`CC(C)(C)OC(=O)N1CCN(S(=O)(=O)/N=C2\NC(=O)NC2=C(Cl)Cl)CC1`: the growth was 101%.

The values are drawn from PubChem BioAssay (NCI).
